Results reported in article PMC5540273 (PLoS ONE, 2017).

Assays:
Details in all cases: concentration: 1 μM, replicates: in singlicate; n = 1
[1] = system: SIK2
[2] = system: SIK
[3] = system: SLK
[4] = system: T1, SNARK
T1 construct: gene NUAK2

[5] = system: SNRK
[6] = system: SRC
[7] = system: SRMS
[8] = system: SRPK1
[9] = system: SRPK2
[10] = system: SRPK3
[11] = system: STK16
[12] = system: STK33
[13] = system: STK35
[14] = system: STK36
[15] = system: STK39
[16] = system: SYK
[17] = system: SgK110
[18] = system: T2, TAK1
T2 construct: gene MAP3K7

[19] = system: TAOK1
[20] = system: TAOK2
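Also: KINOMEscan kinase panel screen.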

Structure (SMILES) | %Inh [1] | %Inh [2] | %Inh [3] | %Inh [4] | %Inh [5] | %Inh [6] | %Inh [7] | %Inh [8] | %Inh [9] | %Inh [10] | %Inh [11] | %Inh [12] | %Inh [13] | %Inh [14] | %Inh [15] | %Inh [16] | %Inh [17] | %Inh [18] | %Inh [19] | %Inh [20]
COc1ccc2nc(-c3cccc(C)n3)nc(Nc3ccncc3)c2c1 [GSK204919] | 2% | 0% | 9% | 0% | 0% | 5% | 0% | 26% | 0% | 16% | 1% | 0% | 5% | 0% | 7% | 10% | 2% | 0% | 0% | 0%
CS(=O)(=O)c1ccc(-c2c(-c3ncn[nH]3)sc(N3CCOCC3)c2C#N)cc1 | 0% | 39% | 3% | 0% | 7% | 0% | 0% | 0% | 0% | 0% | 7% | 0% | 0% | 1% | 0% | 23% | 15% | 33% | 0% | 0%
CN1C(=O)C(Nc2ccc(Cl)c(C(=O)O)c2)=C(c2ccc(Cl)cc2)C1=O [SB-404290] | 0% | 0% | 13% | 8% | 0% | 0% | 19% | 20% | 12% | 15% | 0% | 0% | 4% | 0% | 0% | 28% | 0% | 0% | 11% | 5%
Cc1cccc(-c2nc(C)cc(Nc3ccncc3)n2)n1 [GSK257997] | 0% | 0% | 42% | 4% | 0% | 0% | 0% | 35% | 0% | 11% | 2% | 0% | 0% | 0% | 0% | 34% | 0% | 24% | 0% | 0%
COc1cc2nccc(Nc3ccc(NC(=O)c4ccc(C)cc4)c(O)c3)c2cc1OC.Cl [GW440132] | 0% | 16% | 44% | 0% | 0% | 20% | 71% | 18% | 0% | 0% | 0% | 7% | 0% | 0% | 0% | 38% | 0% | 0% | 0% | 0%
O=C(Nc1n[nH]c2nc(-c3nccs3)c(Br)cc12)C1CC1 [SB-742251] | 0% | 6% | 0% | 0% | 0% | 0% | 0% | 19% | 21% | 0% | 61% | 0% | 0% | 1% | 21% | 0% | 4% | 0% | 0% | 0%
Cc1cccc(-c2nc(Nc3cccc(C(N)=O)c3)c3ccccc3n2)n1 [GW876019] | 63% | 14% | 14% | 0% | 0% | 0% | 33% | 17% | 23% | 4% | 0% | 29% | 0% | 0% | 0% | 14% | 41% | 0% | 0% | 30%
O=C(Nc1n[nH]c2cc(-c3cccc(F)c3F)ccc12)C1CC1 [SB-733894] | 0% | 0% | 0% | 1% | 3% | 0% | 3% | 44% | 22% | 5% | 12% | 0% | 0% | 9% | 0% | 0% | 17% | 48% | 23% | 0%
Cn1ccc2ncnc(Oc3ccc(NC(=O)Nc4ccccc4)cc3)c21 | 27% | 0% | 22% | 19% | 33% | 11% | 0% | 0% | 0% | 9% | 9% | 17% | 17% | 0% | 0% | 12% | 2% | 4% | 0% | 0%
Nc1ncnc2[nH]c(-c3ccccc3)nc12 [AH5015] | 5% | 0% | 14% | 3% | 100% | 29% | 2% | 12% | 0% | 0% | 0% | 0% | 0% | 4% | 0% | 10% | 0% | 0% | 7% | 0%
CC(=O)Nc1nc2cnc(Nc3cc(NC(=O)c4cccc(CCC#N)c4)ccc3C)nc2s1 | 0% | 16% | 14% | 9% | 33% | 18% | 0% | 17% | 22% | 0% | 17% | 0% | 0% | 16% | 0% | 15% | 13% | 42% | 0% | 0%
Cl.c1ccc(-c2n[nH]cc2-c2ccnc(-c3ccc(CN4CCOCC4)cc3)c2)nc1 [GW776245] | 0% | 23% | 0% | 0% | 0% | 15% | 0% | 0% | 0% | 41% | 17% | 0% | 0% | 9% | 0% | 16% | 0% | 0% | 0% | 5%
COc1ccccc1-c1ccc2c(NC(=O)C3CC3)n[nH]c2n1 [SB-711239] | 0% | 3% | 8% | 8% | 14% | 6% | 0% | 0% | 31% | 13% | 28% | 20% | 0% | 6% | 18% | 20% | 14% | 0% | 0% | 0%
Cc1cccc(-c2cc(Nc3ccncc3)c3ccccc3n2)n1 [GSK223675] | 0% | 0% | 0% | 0% | 0% | 0% | 0% | 5% | 0% | 0% | 19% | 0% | 0% | 0% | 0% | 2% | 0% | 0% | 0% | 0%
Cc1c(Cn2ccn3c(=O)cc(N4CCOCC4)nc23)cccc1C(F)(F)F [GSK2289044] | 0% | 0% | 13% | 5% | 0% | 0% | 0% | 12% | 0% | 0% | 13% | 0% | 0% | 19% | 13% | 15% | 0% | 0% | 0% | 0%
Cn1cncc1-c1ccc2ncnc(Nc3ccc(OCc4ccccc4)cc3)c2c1 [GW320571] | 13% | 6% | 19% | 0% | 86% | 2% | 0% | 0% | 0% | 25% | 5% | 20% | 10% | 0% | 7% | 0% | 0% | 0% | 0% | 0%
COc1cc2ncnc(Nc3ccc4nc(-c5ccccc5)[nH]c4c3)c2cc1OC.Cl [GW282450] | 2% | 0% | 30% | 0% | 0% | 0% | 0% | 3% | 0% | 17% | 19% | 0% | 0% | 0% | 0% | 43% | 0% | 23% | 0% | 0%
COc1ccccc1CNC(=O)c1cc(C(=O)c2ccccc2C)c[nH]1 [GSK364507] | 0% | 14% | 5% | 0% | 0% | 0% | 0% | 26% | 0% | 0% | 11% | 0% | 0% | 0% | 14% | 16% | 0% | 0% | 0% | 0%
Cl.NC(=O)c1cccc(Nc2nccc(Nc3ccc(Oc4cccc(Cl)c4)c(Cl)c3)n2)c1 [GW659008] | 5% | 12% | 32% | 0% | 0% | 25% | 37% | 0% | 0% | 13% | 38% | 0% | 0% | 0% | 12% | 1% | 0% | 0% | 0% | 0%
O=C1NC(=O)C(N2CCc3ccccc32)=C1c1ccccc1Cl [SB-373598] | 6% | 0% | 29% | 11% | 1% | 18% | 98.3% | 0% | 0% | 33% | 58% | 9% | 1% | 22% | 7% | 48% | 0% | 7% | 15% | 100%
CC(C)(C)c1ccc(C(=O)Nc2cn3cc(Cl)ccc3n2)cc1 | 0% | 4% | 24% | 0% | 0% | 0% | 0% | 0% | 0% | 0% | 0% | 0% | 0% | 0% | 0% | 17% | 0% | 0% | 0% | 10%
